Counter-ions that a name gives are not always drawn. Unmarked numbers belong to inactive results.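 Rule for the calls: active = log2 fold change beyond 2 SD from the library mean after excluding viability outliers; inactive = within 2 SD.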
Each molecule was assayed against PARP1 L713F-nLuc biosensor (HCT116) (UniProt P09874) (assay: PARP1 L713F-nLuc/akaLuc ratio relative to DMSO control (biosensor stabilization) (fold change); higher = more PARP1 biosensor stabilization (target engagement / stabilizer), active = hit call of the paper). Conditions: stock concentration (mM; final µM = stock mM x 1): 10; 24 h.
PARP1 L713F-nLuc biosensor (HCT116), sequence (P09874 whole entry L713F, looked up): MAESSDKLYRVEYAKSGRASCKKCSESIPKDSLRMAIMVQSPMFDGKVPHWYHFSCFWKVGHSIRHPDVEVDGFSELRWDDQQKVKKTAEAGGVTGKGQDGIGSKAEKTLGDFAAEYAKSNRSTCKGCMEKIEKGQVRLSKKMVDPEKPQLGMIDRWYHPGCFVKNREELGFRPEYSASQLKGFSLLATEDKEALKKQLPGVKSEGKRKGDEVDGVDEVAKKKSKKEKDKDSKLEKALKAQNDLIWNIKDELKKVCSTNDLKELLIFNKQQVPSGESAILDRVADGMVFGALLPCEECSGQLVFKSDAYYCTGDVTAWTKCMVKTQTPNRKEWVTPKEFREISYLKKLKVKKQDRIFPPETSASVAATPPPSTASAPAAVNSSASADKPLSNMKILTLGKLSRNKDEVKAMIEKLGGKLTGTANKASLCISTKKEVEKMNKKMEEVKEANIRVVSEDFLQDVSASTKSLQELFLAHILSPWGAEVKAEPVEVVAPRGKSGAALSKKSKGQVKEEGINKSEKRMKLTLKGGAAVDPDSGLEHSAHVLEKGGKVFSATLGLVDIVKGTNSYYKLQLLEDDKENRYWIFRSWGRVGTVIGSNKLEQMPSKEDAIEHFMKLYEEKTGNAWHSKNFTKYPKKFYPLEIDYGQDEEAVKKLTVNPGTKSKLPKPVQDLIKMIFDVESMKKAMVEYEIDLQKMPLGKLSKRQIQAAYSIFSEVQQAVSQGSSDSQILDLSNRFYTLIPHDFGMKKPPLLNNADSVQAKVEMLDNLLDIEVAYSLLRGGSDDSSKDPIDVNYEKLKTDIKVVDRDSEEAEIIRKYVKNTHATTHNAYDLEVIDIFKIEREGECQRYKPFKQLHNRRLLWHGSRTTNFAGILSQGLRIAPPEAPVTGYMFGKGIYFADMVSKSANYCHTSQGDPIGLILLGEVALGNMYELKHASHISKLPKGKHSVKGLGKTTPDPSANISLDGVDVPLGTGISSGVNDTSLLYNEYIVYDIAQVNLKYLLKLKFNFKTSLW

SMILES | PARP1 L713F-nLuc/akaLuc ratio
CC(C)(C)c1cc(NC(=O)Nc2ccc(-c3cn4c(n3)sc3cc(OCCN5CCOCC5)ccc34)cc2)no1 [Quizartinib (AC220)] | 0.802
Nc1nc(=O)n(-c2cccc(-c3ccccc3)c2)cc1Cl [Bobcat339 (hydrochloride)] | 0.757
O=C(O)C1=CC(=C(c2ccc(O)c(C(=O)O)c2)c2ccc(O)c(C(=O)O)c2)C=CC1=O [Aurintricarboxylic acid] | 0.68
O=C1NC(=O)[C@@H](c2cn3c4c(cccc24)CCC3)[C@@H]1c1c[nH]c2ccccc12 [Tivantinib (ARQ 197)] | 0.773
CCOC(=O)c1cnc(NC2(c3ccccc3)CC2)nc1 | 0.982
CN(C)[C@H]1CN(C2CCc3cccc(F)c32)C[C@@H]1c1ccc(N2CCN(S(C)(=O)=O)CC2)cc1 (some centres not stated) | 4.18 (active)
CC(=O)N(O)CCCCCNC(=O)CCC(=O)N(O)CCCCCNC(=O)CCC(=O)N(O)CCCCCN [Deferoxamine mesylate] | 0.984
COc1cc(/C=C/C(=O)CC(=O)/C=C/c2ccc(O)c(OC)c2)ccc1O [Curcumin] | 1.12
CNc1nc(Nc2cn(C(C)(C)C#N)nc2C)ncc1C(F)(F)F | 0.811
Nc1nc(OCc2cc(Br)cs2)c2[nH]cnc2n1 [Lomeguatrib] | 1.01
Cn1cnc2c(F)c(Nc3ccc(Br)cc3F)c(C(=O)NOCCO)cc21 | 0.546
CN1C[C@@H](Nc2cnn(C)c(=O)c2Br)C[C@@H](c2ccccc2)C1 | 0.711
